Only some compounds are listed: those with a hit (about 4.6% of all), similar ones and a draw of the others.
D1 agonist – activates the human D1 dopamine receptor | HEK293 T-REx D1 cells, calcium flux, agonist mode | activation, % at 2 µM | P21728 | hit rate 1% among 360,000 | AID 504660; note: 0% is about no effect
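Tetracycline-induced HEK293 TREx D1 cells, force-coupled to calcium signalling, were dye-loaded with a no-wash calcium kit. Compound was pin-added after a 10 s baseline. Fluorescence was read kinetically at 1 cycle/s for 180 s, with calcium rises flagged as agonism.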
D1 antagonist – antagonists of human D1 dopamine receptor; hit rate 3.2% among 360,000; HEK293 TREx D1 cells, calcium flux, dopamine EC80; active compounds read low; activity change, negative = inhibition, % at 10 µM; in the data active = activity change below about -30%; note: % is set by controls: 0 for no effect and ±100 for the full control effect
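Inducible Hek293 Trex D1 cells (tetracycline, overnight, 30 C). Calcium dye 30–90 min RT. Antagonist mode: EC80 dopamine added after 180 s compound read.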
TRHR agonist – activates the human TRH receptor; P34981; TRHR cells, calcium flux fluo-8, FDSS agonist mode; activation, % at 2 µM; hit rate 0.18% among 360,000; AID 493084; note: 0% is about no effect
Target sequence (P34981 whole entry, looked up): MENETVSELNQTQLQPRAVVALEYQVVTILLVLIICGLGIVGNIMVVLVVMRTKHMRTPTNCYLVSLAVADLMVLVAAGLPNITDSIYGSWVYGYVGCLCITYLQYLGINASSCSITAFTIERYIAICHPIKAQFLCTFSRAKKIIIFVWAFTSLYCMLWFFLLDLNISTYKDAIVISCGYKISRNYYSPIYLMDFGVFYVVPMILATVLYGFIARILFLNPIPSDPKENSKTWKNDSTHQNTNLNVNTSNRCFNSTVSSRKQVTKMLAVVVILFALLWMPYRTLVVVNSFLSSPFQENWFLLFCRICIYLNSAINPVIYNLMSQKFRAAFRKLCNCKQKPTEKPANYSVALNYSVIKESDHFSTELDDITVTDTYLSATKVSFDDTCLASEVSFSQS
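Agonist-mode FDSS calcium read (Ex 480/Em 530, 1 s cycles) in 1536-well TRHR cells with fluo-8 dye, after 10-cycle baseline and 23 nL compound addition; TRH at EC20 (10 nM final) added afterwards for the enhancer phase.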
TRHR enhancer – allosteric enhancers of human TRH receptor | P34981 | AID 493056 | TRHR cells, fluo-8 calcium fluorescence, EC20 TRH enhancement | enhancement, % at 2 µM | hit rate 0.66% among 360,000; in the data active = enhancement above about 30%; note: 0% is about no effect
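TRHR-expressing cells loaded with fluo-8 calcium dye were read kinetically (ex 480/em 530) during compound addition, then stimulated with an EC20 of TRH (10 nM final). Enhancement of the Gq-mediated intracellular calcium response was scored.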
D1 potentiator – enhances dopamine response at the human D1 receptor; potentiation, % at 10 µM; P21728; HEK293 TREx D1 cells, calcium flux, dopamine EC20 potentiation; hit rate 0.036% among 360,000; in the data active = potentiation above about 30%; note: 0% is about no effect
Active calls of the source: *; . = not tested or not shown; ! = not confirmed by another sample. Cut-off read from the data, not from the text of the source, unless noted: active = activation above about 30%; inactive = the rest.

SMILES	D1 agonist	D1 antagonist	TRHR agonist	TRHR enhancer	D1 potentiator
Cc1ccccc1NC(=O)Cn1nc(-c2ccc(F)cc2)c2cnc3ccccc3c21	3	-37*	0	-1	-6
Cc1ccc(C)c(NC2=NC3(CCCCC3)N=C(N)N2)c1	-4	-5	0	-3	-12
CCOc1ccc(NC(=O)CN(C)C(=O)c2cc(-c3cccs3)nn2-c2ccccc2)cc1OCC	1	-57*	-1	-4	-4
N#CC1=C(N)C(C#N)(C#N)C(c2cccnc2)C2CCCC=C12 (stereo unspecified)	4	-30*	2	0	-3
COC(=O)[C@H](CC(C)C)NCc1cccc(CN[C@@H](CC(C)C)C(=O)OC)c1	6	-7	1	-2	-4
O=C(NNC1=NS(=O)(=O)c2ccccc21)c1ccc(Cl)cc1	0	-25	0	3	-9
c1ccc(-n2c(Sc3cnccn3)nnc2-c2cccs2)cc1	2	11	-1	31*	-3
Cc1oc(-c2ccccc2)cc1C(=O)NC1CCN(Cc2ccccc2)CC1	3	-85*	0	4	-16
CN(C)CC1CCCCC1C1(O)c2ccccc2CSc2sccc21 (stereo unspecified)	78*	-2	-1	15	-16
Cc1ccc(S(=O)(=O)n2c3ccc(F)cc3c3nc(C)sc32)cc1	2	-31*	0	0	-4
COC1=C(Nc2ccc(O)cc2)C(=O)c2ccccc2C1=O	5	-6	0	-2	-3
C=CCn1c(SCc2cc(=O)n3cc(C)ccc3n2)nnc1-c1cccc(C)c1	3	-10	0	-12	7
CCOc1ccc(NC(=O)Cn2cc(C(=O)c3ccccc3)c(=O)c3cc4c(cc32)OCCO4)cc1	7	7	1	-1	-1
COc1ccc(Nc2cc(O)c3ncccc3c2)cc1	0	-3	0	-2	-8
Cc1ccc(C(=O)NC(=S)NNC(=O)COc2ccccc2C)cc1	31*	3	4	2	2
CC(=O)N=Cc1c(C)c(C#N)c(=O)n(C)c1O	10	-57*	-2	-4	-9
COc1ccccc1N1CCN(C2CCCN(Cc3cccc(O)c3)C2)CC1 (stereo unspecified)	-1	-50*	0	3	1
COC(=O)c1c(SCC(=O)Nc2ccccc2OC)[nH]c2ccccc2c1=O	1	10	0	3	0
COc1ccc(NC(=O)N2CCN(c3cc(-c4noc(C)n4)ccc3C)CC2)c(OC)c1	2	-14	-1	-6	-3
O=C(NCCCCNC(=O)c1ccc(Br)cc1)c1ccc(Br)cc1	0	-33*	0	-2	-5
COc1cc(C)c(Cl)cc1S(=O)(=O)N1CCCC1	1	-34*	0	-4	-7
COc1ccc(OCCCN2CCc3ccccc3C2)cc1	2	-8	0	0	-10
O=C(NCc1ccccc1)C1CCCN(S(=O)(=O)c2cccc3nonc23)C1 (stereo unspecified)	2	7	-1	4	0
COc1ccc(C(=O)c2cn(Cc3ccccc3)c3ccccc3c2=O)cc1OC	1	-33*	0	48*	0
COc1ccc(CCN(C)CC(O)COC(c2ccc(F)cc2)c2ccc(F)cc2)cc1OC (stereo unspecified)	33*	-27	2	3	-19
SMILES	D1 agonist	D1 antagonist	TRHR agonist	TRHR enhancer	D1 potentiator
CN(Cc1ccccc1)C(=O)c1cccc(NC(=O)c2nsc3ccccc23)c1	4	-5	0	-3	-2
CCN(CC)c1ccc(NC(=O)C2CCN(c3nnc(-n4cccc4)s3)CC2)c(C)c1	0	-38*	-1	-2	0
O=C1CCCc2cc(S(=O)(=O)N3CCCC(C(=O)Nc4ccc(F)c(Cl)c4)C3)ccc2N1 (stereo unspecified)	2	-13	0	4	-4
C=CCc1ccc(OCCCNCc2ccccc2)c(OC)c1	6	-13	0	3	-10
Cc1ccc(N2C(=O)CS(=O)(=O)C23C(=O)N(C)c2ccccc23)cc1F (stereo unspecified)	3	-1	0	-11	-1
COc1ccc(-c2nc(-c3ccccc3)c(-c3ccc(F)cc3)[nH]2)c(OC)c1C	2	5	-1	-2	0
Cc1ccc(NC(=O)CN2C(=O)c3ccccc3Sc3ccc(C(=O)N4CCOCC4)cc32)c(Cl)c1	0	7	0	-3	-4
COCCNc1nc(-c2cc(C)n(CCc3ccc(OC)cc3)c2C)cs1	1	-7	1	-4	-3
CC1CCCCC1NC(=O)COC(=O)c1c2c(nc3ccccc13)/C(=C/c1ccco1)CC2 (stereo unspecified)	10	-17	2	-2	-2
CSc1ccc(CNCc2c(C(=O)O)c(C)n(Cc3ccc(F)cc3Cl)c2C)cc1	1	-19	0	-2	-3
COC(=O)c1onc(-c2ccccc2)c1C(=O)OC	3	-36*	0	4	-1
Cc1nn(CCCC(=O)NCc2cccc(Cl)c2)c(=O)c2c1sc1ccccc12	2	-15	0	-2	0
CC(C)c1ccc(C2N=C(N)Nc3nc4ccccc4n32)cc1 (stereo unspecified)	2	-15	-2	5	-5
CC1CC(C)CN(CCCSc2ccccc2)C1 (stereo unspecified)	10	-7	0	32*	-4
CSc1ccc(CCNC(=O)c2ccc3c(c2)nc2n3CCCCC2)cc1	1	-15	-1	-3	-4
O=C(OCn1nnc2ccccc2c1=O)c1ccc(Br)o1	3	4	-1	33*	-1
COc1ccccc1NC(=O)c1ccc(NC2=NC3CS(=O)(=O)CC3S2)cc1 (stereo unspecified)	2	-35*	0	2	-13
COc1ccc2nc(N3C(=O)CNC3=S)sc2c1	0	-40*	0	6	-10
CCN(CC)c1ccc(C=C(c2nnnn2-c2ccc(C)cc2)c2nnnn2-c2ccc(C)cc2)cc1	32*	5	5	3	2
CCc1ccc(CN2CCC(C(=O)Nc3ccc(Oc4ccccc4)nc3)CC2)o1	37*	-28	1	2	-14
CN1CCN(S(=O)(=O)c2ccc(N(C)Cc3cccs3)nc2)CC1	6	-38*	-1	4	-10
CCOC(=O)N1CCC(NC(=O)c2ccc3c(c2)N(Cc2ccccc2)C(=O)c2ccccc2S3=O)CC1 (stereo unspecified)	4	6	-1	6	-3
CCOC(=O)c1cn(Cc2ccc(C)cc2)nn1	5	-5	0	3	3
CCOC(=O)c1ccc(NC(=O)CCc2nc(-c3ccc(C)cc3)no2)cc1	45*	1	-2	15	-9
Cc1ccc(CSc2nc3c(cc2C#N)CCC3)cc1	1	-35*	0	2	-1
